The supplement of paper PMC11732987, “Enantioselective OTUD7B fragment discovery through chemoproteomics screening and high-throughput optimisation” (Communications Chemistry, 2025)

Assays:
Assay in all cases: log2 ratio of Biotin-Ahx-Ub-VS probe labelling (fragment/DMSO); higher = less target engagement (more negative = stronger competition), active = hit call of the paper (q ≤ 0.05, log2 ratio ≤ -1)
Settings in all cases: compound concentration: 200 uM; treatment time: 3 h
USP42 = biological target: T1, USP42 (UniProt Q9H9J4)
T1 sequence (whole entry): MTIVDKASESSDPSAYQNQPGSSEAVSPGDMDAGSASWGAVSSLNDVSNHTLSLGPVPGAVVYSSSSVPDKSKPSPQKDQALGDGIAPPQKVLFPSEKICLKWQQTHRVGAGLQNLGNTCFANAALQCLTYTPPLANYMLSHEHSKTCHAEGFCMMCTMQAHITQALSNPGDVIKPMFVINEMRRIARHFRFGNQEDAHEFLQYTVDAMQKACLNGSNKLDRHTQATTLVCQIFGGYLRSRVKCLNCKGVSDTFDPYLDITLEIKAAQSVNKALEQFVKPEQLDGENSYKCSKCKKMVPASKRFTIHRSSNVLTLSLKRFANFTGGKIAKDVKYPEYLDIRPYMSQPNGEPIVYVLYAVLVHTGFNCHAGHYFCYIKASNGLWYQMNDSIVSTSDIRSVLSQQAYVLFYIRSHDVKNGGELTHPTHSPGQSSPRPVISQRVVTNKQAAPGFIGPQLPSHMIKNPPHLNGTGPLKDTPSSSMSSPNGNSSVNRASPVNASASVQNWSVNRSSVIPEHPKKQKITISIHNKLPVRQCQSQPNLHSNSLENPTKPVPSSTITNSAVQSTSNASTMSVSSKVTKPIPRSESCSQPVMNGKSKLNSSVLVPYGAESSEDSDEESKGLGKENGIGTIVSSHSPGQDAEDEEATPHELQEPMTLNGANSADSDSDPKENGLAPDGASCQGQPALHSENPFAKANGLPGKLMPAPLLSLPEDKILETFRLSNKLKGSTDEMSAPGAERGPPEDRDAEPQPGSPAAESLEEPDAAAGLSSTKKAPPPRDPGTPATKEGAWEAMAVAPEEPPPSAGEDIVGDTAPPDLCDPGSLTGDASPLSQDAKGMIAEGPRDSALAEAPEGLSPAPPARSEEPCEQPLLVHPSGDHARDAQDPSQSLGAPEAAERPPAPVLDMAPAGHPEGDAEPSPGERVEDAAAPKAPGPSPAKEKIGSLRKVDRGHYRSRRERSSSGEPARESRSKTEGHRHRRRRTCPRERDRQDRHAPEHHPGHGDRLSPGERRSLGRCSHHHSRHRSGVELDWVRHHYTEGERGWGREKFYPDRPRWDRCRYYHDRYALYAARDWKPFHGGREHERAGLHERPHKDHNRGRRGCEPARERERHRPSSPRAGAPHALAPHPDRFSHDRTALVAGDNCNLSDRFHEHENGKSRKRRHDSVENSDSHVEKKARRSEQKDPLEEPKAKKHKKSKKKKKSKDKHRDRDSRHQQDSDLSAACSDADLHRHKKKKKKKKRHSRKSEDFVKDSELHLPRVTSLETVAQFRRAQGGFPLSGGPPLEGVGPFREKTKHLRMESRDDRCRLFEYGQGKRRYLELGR
Procedure, shortened: (§1)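 HEK293T lysate (495 µg per sample, in Tris/CHAPS/IGEPAL buffer with protease inhibitors) was exposed in triplicate for 3 h to fragment at 200 µM or to vehicle, then to Biotin-Ahx-Ub-VS at 0.5 µM final for 1 h. Labelled DUBs were enriched on NeutrAvidin, digested with LysC and trypsin, and analysed by diaPASEF LC-MS/MS. Spectronaut label-free quantities were normalised to the global median, and values are average log2 ratios of fragment over vehicle from an unpaired t-test. Only proteins with ≥2 unique peptides were used.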

USP46 = USP46 (UniProt P62068)
Sequence of USP46 (P62068 whole entry): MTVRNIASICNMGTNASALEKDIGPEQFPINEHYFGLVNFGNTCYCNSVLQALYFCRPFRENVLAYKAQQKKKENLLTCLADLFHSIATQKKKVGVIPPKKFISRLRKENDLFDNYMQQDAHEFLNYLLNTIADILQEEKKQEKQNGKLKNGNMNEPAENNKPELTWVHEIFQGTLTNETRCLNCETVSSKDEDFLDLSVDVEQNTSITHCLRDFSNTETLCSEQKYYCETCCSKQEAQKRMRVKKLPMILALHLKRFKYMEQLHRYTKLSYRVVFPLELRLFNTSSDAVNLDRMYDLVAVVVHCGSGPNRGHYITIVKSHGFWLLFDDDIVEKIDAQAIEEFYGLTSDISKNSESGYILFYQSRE
Procedure, shortened: as §1

USP47 = biological target: T2, USP47 (UniProt Q96K76)
T2 sequence (whole entry): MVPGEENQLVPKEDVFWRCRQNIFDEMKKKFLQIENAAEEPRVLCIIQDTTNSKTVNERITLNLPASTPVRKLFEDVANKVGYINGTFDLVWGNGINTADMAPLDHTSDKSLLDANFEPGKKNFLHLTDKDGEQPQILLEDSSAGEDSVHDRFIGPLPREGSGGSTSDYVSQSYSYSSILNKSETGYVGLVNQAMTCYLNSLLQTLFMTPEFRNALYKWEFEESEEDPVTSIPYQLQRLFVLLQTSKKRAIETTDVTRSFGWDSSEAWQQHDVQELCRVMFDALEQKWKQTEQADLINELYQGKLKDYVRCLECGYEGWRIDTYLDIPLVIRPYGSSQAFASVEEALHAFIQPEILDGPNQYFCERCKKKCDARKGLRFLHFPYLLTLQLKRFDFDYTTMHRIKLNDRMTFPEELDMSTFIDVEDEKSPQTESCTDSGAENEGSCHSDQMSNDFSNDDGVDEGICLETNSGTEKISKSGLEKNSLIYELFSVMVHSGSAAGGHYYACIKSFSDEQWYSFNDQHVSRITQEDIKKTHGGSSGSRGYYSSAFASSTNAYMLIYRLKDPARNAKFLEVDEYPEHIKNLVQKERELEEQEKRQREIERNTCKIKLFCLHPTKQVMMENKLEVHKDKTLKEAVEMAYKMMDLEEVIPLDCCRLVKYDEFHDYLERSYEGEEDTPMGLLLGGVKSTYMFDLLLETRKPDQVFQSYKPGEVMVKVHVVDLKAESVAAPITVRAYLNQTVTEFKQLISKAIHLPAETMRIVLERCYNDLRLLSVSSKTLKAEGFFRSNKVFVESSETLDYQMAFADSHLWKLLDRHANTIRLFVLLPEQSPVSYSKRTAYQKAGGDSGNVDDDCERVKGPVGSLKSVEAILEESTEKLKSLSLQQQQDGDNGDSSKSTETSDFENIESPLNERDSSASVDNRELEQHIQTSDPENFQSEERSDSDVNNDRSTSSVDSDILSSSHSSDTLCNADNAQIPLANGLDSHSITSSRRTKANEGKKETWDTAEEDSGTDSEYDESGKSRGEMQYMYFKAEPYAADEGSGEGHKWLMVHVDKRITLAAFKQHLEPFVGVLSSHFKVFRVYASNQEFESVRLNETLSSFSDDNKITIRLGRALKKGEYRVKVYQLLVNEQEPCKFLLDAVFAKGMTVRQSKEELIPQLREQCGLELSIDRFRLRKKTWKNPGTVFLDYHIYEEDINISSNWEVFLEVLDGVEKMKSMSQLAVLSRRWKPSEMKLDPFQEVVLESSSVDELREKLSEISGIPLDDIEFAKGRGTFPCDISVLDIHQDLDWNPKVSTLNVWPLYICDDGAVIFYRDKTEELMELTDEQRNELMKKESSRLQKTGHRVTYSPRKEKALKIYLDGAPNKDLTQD
Procedure, shortened: as §1

USP48 = biological target: T3, USP48 (UniProt Q86UV5)
T3 sequence (whole entry): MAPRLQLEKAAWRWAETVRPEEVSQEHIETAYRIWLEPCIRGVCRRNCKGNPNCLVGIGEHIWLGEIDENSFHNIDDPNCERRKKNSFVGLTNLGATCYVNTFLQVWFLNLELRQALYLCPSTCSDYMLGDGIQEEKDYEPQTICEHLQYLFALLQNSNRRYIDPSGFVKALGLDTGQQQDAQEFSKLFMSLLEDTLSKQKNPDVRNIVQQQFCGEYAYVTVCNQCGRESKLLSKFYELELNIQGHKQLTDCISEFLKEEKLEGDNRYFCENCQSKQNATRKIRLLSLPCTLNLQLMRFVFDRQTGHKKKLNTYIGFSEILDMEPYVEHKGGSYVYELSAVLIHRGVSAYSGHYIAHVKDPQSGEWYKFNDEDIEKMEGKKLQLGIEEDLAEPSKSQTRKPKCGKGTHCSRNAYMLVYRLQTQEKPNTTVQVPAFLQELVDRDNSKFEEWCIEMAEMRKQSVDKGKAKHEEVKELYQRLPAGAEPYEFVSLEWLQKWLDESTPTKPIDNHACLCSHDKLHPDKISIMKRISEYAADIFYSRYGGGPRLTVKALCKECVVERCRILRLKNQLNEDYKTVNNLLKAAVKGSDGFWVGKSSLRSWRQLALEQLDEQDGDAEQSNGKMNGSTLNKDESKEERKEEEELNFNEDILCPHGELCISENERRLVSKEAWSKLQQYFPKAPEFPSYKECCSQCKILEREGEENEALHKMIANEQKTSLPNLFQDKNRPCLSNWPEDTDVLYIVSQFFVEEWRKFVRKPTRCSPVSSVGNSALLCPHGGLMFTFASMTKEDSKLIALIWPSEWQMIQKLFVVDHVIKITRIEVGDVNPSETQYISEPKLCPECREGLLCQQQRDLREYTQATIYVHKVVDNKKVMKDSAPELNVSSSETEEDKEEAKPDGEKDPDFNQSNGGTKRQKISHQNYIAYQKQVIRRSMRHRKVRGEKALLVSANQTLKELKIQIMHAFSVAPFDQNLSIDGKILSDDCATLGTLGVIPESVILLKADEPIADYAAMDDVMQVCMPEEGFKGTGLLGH
Procedure, shortened: as §1

USP5 = biological target: T4, USP5 (UniProt P45974)
T4 sequence (whole entry): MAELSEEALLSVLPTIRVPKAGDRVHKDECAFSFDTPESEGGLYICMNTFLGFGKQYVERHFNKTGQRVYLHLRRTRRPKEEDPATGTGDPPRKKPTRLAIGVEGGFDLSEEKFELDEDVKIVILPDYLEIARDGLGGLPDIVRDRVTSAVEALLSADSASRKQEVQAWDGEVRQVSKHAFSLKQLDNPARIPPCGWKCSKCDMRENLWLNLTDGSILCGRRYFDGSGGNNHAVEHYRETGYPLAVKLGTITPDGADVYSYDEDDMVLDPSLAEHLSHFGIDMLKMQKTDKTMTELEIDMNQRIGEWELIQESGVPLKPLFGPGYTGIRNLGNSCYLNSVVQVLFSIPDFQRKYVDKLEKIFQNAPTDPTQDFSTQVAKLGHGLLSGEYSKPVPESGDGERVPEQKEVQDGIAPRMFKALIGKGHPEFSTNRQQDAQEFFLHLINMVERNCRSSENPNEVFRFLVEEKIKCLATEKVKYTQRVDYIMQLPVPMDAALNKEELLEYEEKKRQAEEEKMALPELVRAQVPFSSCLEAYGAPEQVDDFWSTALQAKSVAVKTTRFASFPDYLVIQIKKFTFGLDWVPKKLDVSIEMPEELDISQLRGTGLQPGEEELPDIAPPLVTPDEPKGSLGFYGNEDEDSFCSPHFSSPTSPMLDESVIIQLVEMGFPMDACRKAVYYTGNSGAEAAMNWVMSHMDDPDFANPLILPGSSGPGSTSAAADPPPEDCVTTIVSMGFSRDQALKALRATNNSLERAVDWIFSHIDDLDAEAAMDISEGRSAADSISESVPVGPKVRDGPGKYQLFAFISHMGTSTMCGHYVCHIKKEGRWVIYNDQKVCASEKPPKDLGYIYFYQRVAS
Procedure, shortened: as §1

USP54 = USP54 (UniProt Q70EL1)
Sequence of USP54 (Q70EL1 whole entry): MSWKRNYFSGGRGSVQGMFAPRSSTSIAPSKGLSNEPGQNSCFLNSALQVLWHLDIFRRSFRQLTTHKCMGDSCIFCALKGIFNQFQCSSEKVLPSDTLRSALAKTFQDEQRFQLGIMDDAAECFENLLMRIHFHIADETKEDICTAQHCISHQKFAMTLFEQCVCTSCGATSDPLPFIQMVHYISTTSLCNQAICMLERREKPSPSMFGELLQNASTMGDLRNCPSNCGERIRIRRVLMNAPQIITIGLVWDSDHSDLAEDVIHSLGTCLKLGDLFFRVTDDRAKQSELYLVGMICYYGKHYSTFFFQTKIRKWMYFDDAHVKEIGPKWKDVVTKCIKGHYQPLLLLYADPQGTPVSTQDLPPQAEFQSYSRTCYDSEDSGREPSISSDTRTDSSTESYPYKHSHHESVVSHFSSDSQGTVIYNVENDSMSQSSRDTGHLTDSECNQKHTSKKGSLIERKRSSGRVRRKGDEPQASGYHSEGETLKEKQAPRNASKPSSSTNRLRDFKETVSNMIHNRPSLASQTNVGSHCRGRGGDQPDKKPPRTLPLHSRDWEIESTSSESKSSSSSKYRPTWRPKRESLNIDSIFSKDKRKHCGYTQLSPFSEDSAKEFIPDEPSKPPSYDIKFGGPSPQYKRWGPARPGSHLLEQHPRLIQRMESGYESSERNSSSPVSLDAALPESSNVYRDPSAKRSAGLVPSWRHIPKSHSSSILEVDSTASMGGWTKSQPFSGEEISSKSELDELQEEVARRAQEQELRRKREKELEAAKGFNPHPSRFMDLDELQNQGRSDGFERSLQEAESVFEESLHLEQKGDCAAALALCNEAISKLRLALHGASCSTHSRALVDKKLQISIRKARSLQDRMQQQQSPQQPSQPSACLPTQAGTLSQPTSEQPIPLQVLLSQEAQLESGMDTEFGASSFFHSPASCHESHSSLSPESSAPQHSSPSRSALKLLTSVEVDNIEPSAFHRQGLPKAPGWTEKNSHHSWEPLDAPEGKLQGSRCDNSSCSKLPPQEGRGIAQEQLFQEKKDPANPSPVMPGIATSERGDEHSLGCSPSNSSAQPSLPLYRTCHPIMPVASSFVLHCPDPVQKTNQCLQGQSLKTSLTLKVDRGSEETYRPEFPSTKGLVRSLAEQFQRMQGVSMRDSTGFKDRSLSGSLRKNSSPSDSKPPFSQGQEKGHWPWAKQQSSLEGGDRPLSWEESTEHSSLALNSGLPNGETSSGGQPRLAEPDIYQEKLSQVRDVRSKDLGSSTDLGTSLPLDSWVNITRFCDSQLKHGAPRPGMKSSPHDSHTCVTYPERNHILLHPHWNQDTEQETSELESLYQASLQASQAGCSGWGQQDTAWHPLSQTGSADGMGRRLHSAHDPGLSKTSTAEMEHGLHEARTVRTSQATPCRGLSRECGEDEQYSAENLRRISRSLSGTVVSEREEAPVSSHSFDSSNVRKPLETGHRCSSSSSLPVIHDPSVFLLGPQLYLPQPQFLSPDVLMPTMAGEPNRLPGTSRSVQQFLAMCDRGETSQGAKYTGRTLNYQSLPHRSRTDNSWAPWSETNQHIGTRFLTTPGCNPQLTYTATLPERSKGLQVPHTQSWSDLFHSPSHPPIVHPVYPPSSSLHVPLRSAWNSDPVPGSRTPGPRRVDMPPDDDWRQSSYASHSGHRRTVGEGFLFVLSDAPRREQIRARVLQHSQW
Procedure, shortened: as §1

USP7 = USP7 (UniProt Q93009)
Sequence of USP7 (Q93009 whole entry, looked up): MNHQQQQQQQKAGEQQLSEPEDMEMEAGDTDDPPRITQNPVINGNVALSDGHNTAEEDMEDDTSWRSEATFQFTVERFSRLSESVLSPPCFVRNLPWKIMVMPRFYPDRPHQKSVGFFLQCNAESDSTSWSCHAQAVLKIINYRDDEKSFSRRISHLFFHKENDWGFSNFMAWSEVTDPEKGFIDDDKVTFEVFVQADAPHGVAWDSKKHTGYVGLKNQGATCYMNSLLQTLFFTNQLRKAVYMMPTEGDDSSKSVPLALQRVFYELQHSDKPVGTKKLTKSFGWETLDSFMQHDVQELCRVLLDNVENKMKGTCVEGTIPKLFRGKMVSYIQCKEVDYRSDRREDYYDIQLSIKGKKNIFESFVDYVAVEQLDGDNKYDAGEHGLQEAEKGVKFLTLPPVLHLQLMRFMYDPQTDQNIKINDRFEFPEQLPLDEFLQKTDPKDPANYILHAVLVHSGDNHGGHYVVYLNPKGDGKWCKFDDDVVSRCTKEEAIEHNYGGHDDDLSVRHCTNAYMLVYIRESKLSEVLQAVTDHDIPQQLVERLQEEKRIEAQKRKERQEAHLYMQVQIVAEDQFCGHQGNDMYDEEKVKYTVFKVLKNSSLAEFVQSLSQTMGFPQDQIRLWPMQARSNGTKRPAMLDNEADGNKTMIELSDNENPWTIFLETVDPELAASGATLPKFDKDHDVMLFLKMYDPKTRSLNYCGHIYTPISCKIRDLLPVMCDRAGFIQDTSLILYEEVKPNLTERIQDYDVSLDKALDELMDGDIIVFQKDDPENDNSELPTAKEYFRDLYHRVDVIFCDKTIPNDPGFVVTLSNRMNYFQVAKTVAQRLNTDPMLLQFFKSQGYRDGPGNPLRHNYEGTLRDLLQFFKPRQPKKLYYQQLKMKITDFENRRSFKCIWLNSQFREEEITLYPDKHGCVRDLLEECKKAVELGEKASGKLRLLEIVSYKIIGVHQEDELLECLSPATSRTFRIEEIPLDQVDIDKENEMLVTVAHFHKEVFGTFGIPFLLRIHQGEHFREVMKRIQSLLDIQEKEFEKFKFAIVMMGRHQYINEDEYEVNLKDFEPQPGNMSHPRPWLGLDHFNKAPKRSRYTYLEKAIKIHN
Procedure, shortened: as §1

USP8 = biological target: T5, USP8 (UniProt P40818)
T5 sequence (whole entry): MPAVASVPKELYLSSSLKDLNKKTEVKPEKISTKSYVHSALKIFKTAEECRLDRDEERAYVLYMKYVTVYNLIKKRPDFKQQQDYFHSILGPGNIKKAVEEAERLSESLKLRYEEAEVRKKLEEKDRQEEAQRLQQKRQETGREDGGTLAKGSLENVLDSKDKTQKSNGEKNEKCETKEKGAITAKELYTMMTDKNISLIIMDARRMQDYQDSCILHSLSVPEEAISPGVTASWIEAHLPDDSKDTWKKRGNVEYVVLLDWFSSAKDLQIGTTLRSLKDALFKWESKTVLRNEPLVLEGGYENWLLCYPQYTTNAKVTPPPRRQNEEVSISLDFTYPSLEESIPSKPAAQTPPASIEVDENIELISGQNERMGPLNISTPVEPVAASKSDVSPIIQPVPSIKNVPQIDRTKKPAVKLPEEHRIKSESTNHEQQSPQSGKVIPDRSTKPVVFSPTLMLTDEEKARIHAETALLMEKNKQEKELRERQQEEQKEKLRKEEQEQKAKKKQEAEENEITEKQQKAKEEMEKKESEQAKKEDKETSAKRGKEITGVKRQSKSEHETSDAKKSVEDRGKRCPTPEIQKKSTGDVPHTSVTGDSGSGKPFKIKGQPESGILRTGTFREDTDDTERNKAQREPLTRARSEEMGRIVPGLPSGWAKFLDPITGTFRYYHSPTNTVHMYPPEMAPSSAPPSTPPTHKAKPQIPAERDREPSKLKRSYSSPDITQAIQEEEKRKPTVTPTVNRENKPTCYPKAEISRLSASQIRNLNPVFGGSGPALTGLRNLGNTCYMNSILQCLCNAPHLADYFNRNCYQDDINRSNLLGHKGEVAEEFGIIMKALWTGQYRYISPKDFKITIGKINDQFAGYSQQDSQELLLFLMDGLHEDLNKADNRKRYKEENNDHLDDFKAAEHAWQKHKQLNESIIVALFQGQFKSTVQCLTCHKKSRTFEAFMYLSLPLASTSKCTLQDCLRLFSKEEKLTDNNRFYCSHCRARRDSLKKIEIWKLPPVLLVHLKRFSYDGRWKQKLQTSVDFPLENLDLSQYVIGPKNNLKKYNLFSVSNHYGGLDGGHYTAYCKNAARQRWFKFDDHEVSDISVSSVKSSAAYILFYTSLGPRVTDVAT
Procedure, shortened: as §1

Measured: log2 ratio of Biotin-Ahx-Ub-VS probe labelling

O=C(CCl)N1CCC(C(=O)N2CCCCCC2)CC1
inactive: USP42 0.671 | USP46 -0.142 | USP47 -0.239 | USP48 -0.0351 | USP5 0.0959 | USP54 0.452 | USP7 -0.714 | USP8 -0.0368
